ALDH1A1 inh: inhibitors of human aldehyde dehydrogenase 1A1; P00352; Purified ALDH1A1, NADH fluorescence, propionaldehyde substrate; Potency, µM (doses to about 75.3 µM), without a hit: at the highest dose activity, negative = inhibition, hits mostly inhibitors; hit rate 7.3% among 220,000; AID 1030; active = well fitted inhibition curve with a large enough effect, not every such curve was filed as active; inconclusive = small, poorly fitted or top-dose-only effect, or another doubt; inactive = no such curve, though single readings can be large or run the other way;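 note: potency is the fitted concentration of half-maximal effect; plate controls were no enzyme wells and a reference inhibitor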
Target sequence (P00352 whole entry, looked up): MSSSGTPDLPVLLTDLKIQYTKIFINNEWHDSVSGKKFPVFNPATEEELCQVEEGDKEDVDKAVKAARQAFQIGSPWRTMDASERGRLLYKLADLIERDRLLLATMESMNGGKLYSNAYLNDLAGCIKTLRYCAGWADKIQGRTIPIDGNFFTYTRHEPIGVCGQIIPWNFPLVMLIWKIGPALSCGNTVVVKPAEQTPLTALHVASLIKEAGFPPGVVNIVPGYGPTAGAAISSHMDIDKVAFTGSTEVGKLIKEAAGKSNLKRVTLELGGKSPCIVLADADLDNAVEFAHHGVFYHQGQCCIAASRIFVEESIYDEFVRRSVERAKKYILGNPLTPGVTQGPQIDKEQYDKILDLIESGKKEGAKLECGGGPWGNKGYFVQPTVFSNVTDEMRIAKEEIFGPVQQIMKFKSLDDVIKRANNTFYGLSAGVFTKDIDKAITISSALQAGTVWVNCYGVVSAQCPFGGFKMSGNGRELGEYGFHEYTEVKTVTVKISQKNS
ALOX12 inhib: inhibitors of human 12-lipoxygenase (ALOX12); P18054; AID 1452; purified 12-hLO, xylenol orange hydroperoxide absorbance; hit rate 0.12% among 150,000; Potency, µM (doses to about 57.1 µM), for the others: top-dose activity change, negative = inhibition, hits mostly inhibitors; note: potency is the fitted concentration of half-maximal effect; nearly all actives have a fitted effect of over 55% in size
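Xylenol orange chromogenic assay: hydroperoxide from 12hLO oxidises Fe(II), giving red-shifted Fe(III)-XO absorbance. Conditions: 150 nM enzyme, 40 uM arachidonic acid, 25 mM Hepes pH 7.0, 0.01% Triton X-100, 30 min, room temperature.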
HPGD block: HPGD (human) dehydrogenase inhibition. P15428. purified HPGD, NADH fluorescence kinetic, PGE2 substrate. Potency, µM, for the others: top-dose activity change, negative = inhibition, most hits filed as inhibitors. hit rate 4.3% among 150,000; active = well fitted inhibition curve with a large enough effect, not every such curve was filed as active; inconclusive = small, poorly fitted or top-dose-only effect, or another doubt; inactive = no such curve, though single readings can be large or run the other way; note: potency is the fitted concentration of half-maximal effect
Target sequence (P15428 whole entry, looked up): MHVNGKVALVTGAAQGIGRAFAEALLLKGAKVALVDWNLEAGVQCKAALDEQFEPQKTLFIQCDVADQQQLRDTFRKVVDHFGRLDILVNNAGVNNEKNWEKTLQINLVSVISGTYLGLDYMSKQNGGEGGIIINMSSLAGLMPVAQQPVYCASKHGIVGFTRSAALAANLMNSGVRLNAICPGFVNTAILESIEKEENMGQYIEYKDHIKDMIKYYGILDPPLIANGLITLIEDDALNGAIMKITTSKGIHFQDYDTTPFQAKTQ
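20 nM HPGD preincubated 15 min at room temperature with compound in 50 mM Tris-HCl pH 8, 0.01% Tween 20. Started with 1 mM NAD+ and 30 uM prostaglandin E2; NADH fluorescence (360/450 nm) read 5 times over 30-s intervals, last minus first.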
PNC inhibitor: blocks assembly of the perinucleolar compartment; PC3M PTB-GFP, PNC prevalence imaging, 16 h; active compounds read low; activity change (PNC), negative = inhibition, % at 10 µM; hit rate 3.1% among 140,000; AID 2417;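 active = readout at or below -70, meaning at least 70% loss of cells showing the perinucleolar compartment, a nuclear body marking cancer cells; inconclusive = readout between -30 and a set limit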;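 note: plate controls were DMSO wells for no effect and camptothecin positive control wells for full effect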
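PC3M cells stably expressing PTB-GFP, 750–1000 cells/well, treated 16 h at 37 °C with compound (23 nl of library stock), in duplicate. After paraformaldehyde fixation and Hoechst stain, imaged at 20x; PNC prevalence scored by image analysis.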
IMPase inh: IMPase inhibition in cells; CHO-M1 cells, IP1 accumulation, HTRF TR-FRET ratio; 120,000 tested, under 10 active; inhibition (IP1 accumulation), % at 46.1 µM; active = well fitted curve in the direction sought with a large enough effect in the signal ratio, not every such curve was filed as active; inconclusive = small, poorly fitted or top-dose-only effect, or a change in a side signal; inactive = no such curve, though single readings can be large or run the other way; the % refers to the signal ratio;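 note: cells stimulated with carbachol in lithium chloride buffer; plate controls were DMSO basal wells for no effect and reference inhibitor wells for full effect; higher means more IMPase inhibition seen as more IP1 and lower FRET ratio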
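Seeded CHO-M1 cells were dosed with compound at up to 46 uM, stimulated with carbachol for 30 min, then lysed in IP-One detection reagents. Higher IP1 lowers the TR-FRET signal.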
IMPase Li cell: IMPase inhibition in cells with lithium potentiation; Potency, µM (highest dose often 59.4 µM), inactives show at the highest dose activity, negative = IMPase inhibition, most hits filed as inhibitors; CHO-M1 cells, IP1 TR-FRET (IP-One), carbachol + lithium; hit rate 0.35% among 210,000;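 note: IP1 builds up when IMPase is blocked and the TR-FRET signal falls; potency is the fitted concentration of half-maximal effect; plate controls were basal vehicle for no effect and high inhibitor control for full effect; nearly all actives have a fitted effect of over 50% in size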
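Test compounds were applied to CHO-M1 cells previously cultured for 16–30 h at 2000 per well. A small lithium amount accompanied them; after 30 min at 37C, IP1 was quantified by TR-FRET.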
Starred values were filed as active, the others as inactive; ? = inconclusive; . = not tested or not shown; [ ] = dose if it differs, or a comment. This is a sample that favours compounds with a hit; in the whole collection about 11% have one here. Unless noted, calls come from the whole dose curve; as a rule, active = well fitted curve in the direction sought with a large enough effect; inconclusive = small, poorly fitted or top-dose-only effect, or another doubt; inactive = no such curve, though single readings can be large; an effect the other way counts as inactive or inconclusive. Unless noted, % is set by controls: 0 for no effect and ±100 for the full control effect.

SMILES	ALDH1A1 inh	ALOX12 inhib	HPGD block	PNC inhibitor	IMPase inh	IMPase Li cell
CCCc1nc2c(nnn2Cc2ccccc2)c(=O)[nH]1	-2%	-4%	-26%	-14	8	31%[38.3 µM]
Nn1c(Cc2ccccc2F)nnc1SCC(=O)N1CC(=O)Nc2ccccc21	4%	2%	-17%	-100*	-9	-2%
COc1ccccc1-c1cncnc1-n1ccnc1	-13%	-4%	?	.	.	1%
CCOC(=O)/C(C#N)=C/c1ccc(OCC(=O)Nc2ccc(OC)cc2)c(OC)c1	5µM*	4%	-31%	-8	-9	-6%
O=C(C(Cl)Cl)N1CCN(Cc2ccccc2)CC1	1.8µM*	1%	-21%	27	4	8%
COc1ccc(CC(=O)NNC(=S)Nc2ccc(Br)cc2)cc1	18µM*	-11%	-19%	11	-3	11%[38.3 µM]
Cc1ccc(NC(=O)c2ccc(Cl)c(N3C(=O)C=CC3=O)c2)cc1	3.2µM*	?	3.5µM*	27	3	45%[38.3 µM]
CCCCN(C)C(=O)c1coc(=O)c2ccccc12	-3%	-5%	22µM*	0	0	-17%[38.3 µM]
CCNC(=O)/C(=C/c1ccco1)NC(=O)/C=C/c1ccccc1	?	?	18µM*	-17	-5	21%[38.3 µM]
O=c1cc(-c2ccccc2O)oc2c1ccc1ccccc12	0%	-5%	-2%	.	-4	8%
COC(=O)C1=C(C(=O)OC)[C@@H]2N(C)c3ccc(OC)cc3[C@@]23C[C@@H](C(=O)OC)N(S(=O)(=O)c2c(C)noc2C)C3=N1	7%[13.5 µM]	-7%[11.4 µM]	-5%	.	.	4%
COc1ccc(C(=O)NNC(=S)NC(=O)c2cc(-c3ccccc3)nc3ccccc23)cc1	-12%	?	-8%	85	?	11%[38.3 µM]
CCOC(=O)c1cnc2ccc(OCC)cc2c1N1CCN(c2ccccc2OC)CC1	?	-11%	-10%	-12	14	20%[38.3 µM]
Cc1c(-c2ccccc2)oc2cc(O)ccc2c1=O	?	-3%	-23%	.	2	14%
C(=C\c1ccccc1)/C=N/N1CCN(Cc2ccccc2)CC1	-12%	.	.	.	.	19%
O=C(CN1CCN(c2ncccn2)CC1)N1CCCc2c1c(=O)oc1ccc(O)cc21	0.79µM*	28%	-11%	13	15	12%
Cn1c(=S)n(C)c2ccccc21	8%	.	.	.	.	-10%
Cc1ccc(C(=O)CSc2nc3cc(S(=O)(=O)N4CCOCC4)ccc3o2)cc1	14µM*	-4%	25µM*	11	11	8%[38.3 µM]
CC(=O)[C@H](CC(C)C)NC(=O)[C@@H](CC(C)C)NC(=O)[C@H](CC(C)C)NC(=O)OCc1ccccc1	-1%	-2%	-2%	.	3	14%
CC1=C(CC(=O)c2ccc(Cl)cc2)C(=O)c2ccccc2C1=O	2.5µM*	-20%	-26%	-19	-6	11%[38.3 µM]
N#Cc1cc2c(nc1SCC1COc3ccccc3O1)CCC2 (configuration not stated)	?	-4%	25µM*	17	16	18%[38.3 µM]
CCOC(=O)c1ccc(NS(=O)(=O)c2ccc3[nH]c(=O)[nH]c3c2)cc1	16µM*	0%	28µM*	20	2	5%
CSc1nc(N2CCOCC2)c2c(c1C#N)CCCCC2	22µM*	-2%	-14%	?	7	-4%[38.3 µM]
Cc1ccc2nc(C)cc(C(=O)OCC(=O)c3ccc(Cl)c([N+](=O)[O-])c3)c2c1	20µM*	-7%	-19%	5	8	-4%[38.3 µM]
O=c1c(CCc2ccccc2)nc2cnc(N3CCOCC3)nc2n1Cc1ccc(F)cc1	?	1%	-15%	.	.	12%
SMILES	ALDH1A1 inh	ALOX12 inhib	HPGD block	PNC inhibitor	IMPase inh	IMPase Li cell
O=C(NC(=S)NNS(=O)(=O)c1ccccc1)c1cccnc1	?	.	.	.	.	5%
COc1cccc(C(=O)NCC2OCCc3ccccc32)c1 (configuration not stated)	.	.	.	.	6	.
CN(C)CCNC(=O)c1ccc(Cc2nc3ccccc3[nH]2)cc1	-3%	1%	3%	.	.	.
c1coc(-c2nn3c(Cn4nnc5ccccc54)nnc3s2)c1	10µM*	-2%	10µM*	4	4	-9%
Cc1ccccc1-c1nc2sc3c(c2c(=O)o1)CCC3	-16%	0%	16µM*	12	-15	7%
COCCCNC(=O)CCC(=O)NNc1nc2ccccc2c2nc(C)nn12	4%	.	.	.	.	-3%
O=C(Nc1ccccc1)C1=C[C@@H](C2CCCCC2)C[C@@H](OCc2ccc(CO)cc2)O1	4.5µM*	.	.	.	.	13%
CC(=O)N(C(C)=O)n1c(C)nc2sc3c(c2c1=O)CCCC3	10%	.	.	.	.	7%
CCN(CC)C(=O)CSc1nc2c(c(-c3cccnc3)c1C#N)CCCC2	-8%	.	.	.	.	6%
COc1cc(/C=N/Nc2snc(SC)c2C#N)ccc1O	1%	-5%	?	-13	-5	0%[38.3 µM]
O=C(c1ccco1)N1CCN(c2nc(C3CC3)nc3sc4c(c23)CCCC4)CC1	22µM*	-11%	?	24	6	11%[38.3 µM]
O=C1COc2ccc(C(=O)COC(=O)c3ccc4ccccc4n3)cc2N1	4%	2%	-18%	3	1	-8%[38.3 µM]
N#Cc1c(NC(=O)c2cnccn2)sc2c1CCCC2	14µM*	1%	28µM*	7	.	-1%
Cc1ccc(S(=O)(=O)Nc2cc(C(=O)NCCN(C)C)ccc2N2CCCCC2)cc1	16µM*	0%	-6%	56	16	-1%
Oc1c(C(c2ccco2)N2CCOCC2)sc2ncnn12 (configuration not stated)	14µM*	1%	-24%	7	-1	-23%[38.3 µM]
CC(C)(C)c1ccc(S(=O)(=O)N2CCCCC2C(=O)NCc2ccccn2)cc1 (configuration not stated)	4µM*	-5%	-14%	?	7	49%[38.3 µM]
CCOC(=O)C1CCCN(C(=O)c2cn(CC)c3ccc(S(=O)(=O)N4CCCC4)cc3c2=O)C1 (configuration not stated)	?	1%	-6%	20	-6	-18%[38.3 µM]
C=C1CCC(O)C/C1=C/C=C1\CCC[C@@]2(C)C(C(C)/C=C/C(C)C(C)C)CC[C@@H]12 (some centres not stated)	-3%	-2%	-4%	.	.	-2%
COCCn1c(=O)c(-c2ccccc2)nc2cnc(N3CCN(C)CC3)nc21	?	.	.	.	.	-3%
CCOC(=O)NNc1ccc2nonc2c1[N+](=O)[O-]	18µM*	.	.	.	.	.
CC#CCN1c2ccccc2[C@]23C[C@@H](C(=O)OC)N(C(=O)COCc4ccccc4)C2=NC(C(=O)OC)=C(C(=O)OC)[C@H]13	10%[13.5 µM]	4%[11.4 µM]	4%	.	.	6%
CCCC(C(=O)NC1CCCCC1)N(Cc1ccco1)C(=O)CNS(=O)(=O)c1ccccc1 (configuration not stated)	10µM*	3%	-3%	23	3	11%[38.3 µM]
Cc1ccc(/C(O)=C2/C(=O)C(=O)N(CCN3CCOCC3)C2c2cccnc2)cc1 (configuration not stated)	?	7%	-20%	1	-15	6%

Assay outcomes deposited in PubChem by National Center for Advancing Translational Sciences (NCATS).
